Measurements taken from PubChem BioAssay (EPA / NIEHS).
Results filed as inconclusive are left out. Calls of active or inactive are those of the source. How the source made its calls, unless noted: active means hit-call score of the fitted dose curve at least 0.9, where 1 is the maximum; inconclusive means response in the unintended direction; inactive means score below 0.9.

Legend:
[1] = BSK_4H_Eotaxin3: BioMAP Diversity Plus: 4H Assay for Eotaxin 3 Biomarker Activity (AID 2283000; active means hit-call score of the fitted dose curve at least 0.9, where 1 is the maximum; inactive means score below 0.9); conditions: primary human endothelial cells (HUVEC); actives raise or lower the signal
In short: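 Chemicals were added to human umbilical vein endothelium cultures, and Eotaxin-3 was quantified by ELISA at 24 h. Values were derived by bidirectional fitting with DMSO serving as negative control and activity baseline.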

[2] = target: human Peroxisome Proliferator-activated Receptor alpha (PPARa), PPARA (gene 5465) (UniProt Q07869); assay: ATG_PPARa_TRANS: Attagene TRANS-FACTORIAL HepG2 Assay for human Peroxisome Proliferator-activated Receptor alpha (PPARa) (AID 2283001);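 on AC50: potency for gain of reporter signal over DMSO so agonist or activator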
In short: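 Read-out is fluorescence of reporter cDNA fragments resolved by capillary electrophoresis after RT-PCR. Human HepG2 liver cells carried transfected PPARa-Gal4 chimera and GAL4-UAS reporter units, treated 24 h; activity scored as increase over DMSO.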

[3] = read-out: Intercellular Adhesion Molecule 1 (ICAM1), ICAM1 (gene 3383); assay: BSK_3C_ICAM1: BioMAP Diversity Plus: 3C Assay for Intercellular Adhesion Molecule 1 (ICAM1) Biomarker Activity (AID 2283003; active means hit-call score of the fitted dose curve at least 0.9, where 1 is the maximum; inactive means score below 0.9); conditions: primary human endothelial cells (HUVEC); actives raise or lower the signal
In short: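 ICAM-1 levels measured by ELISA after HUVEC cultures in the 3C system had been dosed for 24 h. Gain or loss of signal relative to DMSO was fitted in both directions.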

[4] = target: human Retinoic Acid Receptor beta (RARb), RARB (gene 5915) (UniProt P10826); assay: ATG_RARb_TRANS: Attagene TRANS-FACTORIAL HepG2 Assay for human Retinoic Acid Receptor beta (AID 2283004)
Chain of human Retinoic Acid Receptor beta (RARb), RARB (gene 5915) (P10826 whole entry, looked up): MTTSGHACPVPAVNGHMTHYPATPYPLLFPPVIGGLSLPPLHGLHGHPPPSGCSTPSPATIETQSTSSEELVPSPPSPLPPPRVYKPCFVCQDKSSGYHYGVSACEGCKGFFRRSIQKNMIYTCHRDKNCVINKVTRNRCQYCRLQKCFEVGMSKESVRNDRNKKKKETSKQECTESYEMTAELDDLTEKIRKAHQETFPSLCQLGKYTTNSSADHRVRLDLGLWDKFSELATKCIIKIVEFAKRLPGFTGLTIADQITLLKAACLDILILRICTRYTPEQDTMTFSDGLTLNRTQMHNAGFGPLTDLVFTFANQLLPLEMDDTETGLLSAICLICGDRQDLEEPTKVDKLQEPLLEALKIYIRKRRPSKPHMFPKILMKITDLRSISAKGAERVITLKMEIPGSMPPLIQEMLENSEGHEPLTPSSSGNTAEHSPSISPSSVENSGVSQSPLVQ
In short: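 Transient transfection of HepG2 with multiple reporter units → chemical dosing, 24 h → total RNA isolation → RT with oligo(dT) → reporter-specific PCR, 6-FAM primer extension, HpaI digest → capillary electrophoresis. Positive direction vs DMSO control.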

[5] = BSK_3C_Proliferation: Cell Proliferation Assessment in the BioMAP Diversity Plus: 3C Assay (AID 2283006; active means hit-call score of the fitted dose curve at least 0.9, where 1 is the maximum; inactive means score below 0.9;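 on AC50: potency may reflect either rise or fall in cell number versus DMSO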); conditions: primary human endothelial cells (HUVEC)
In short: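 Read-out is total protein by SRB absorbance at 560 nm, taken as a proxy for relative cell number. Primary human umbilical vein endothelium cultured below confluence was dosed for 48 h, TCA-fixed and SRB-stained; curves were fitted bidirectionally versus DMSO.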

[6] = target: human RAR-related Orphan Receptor beta (RORb), RORB (gene 6096) (UniProt Q92753); assay: ATG_RORb_TRANS: Attagene TRANS-FACTORIAL HepG2 Assay for human RAR-related Orphan Receptor beta (RORb) (AID 2283010)
Chain of human RAR-related Orphan Receptor beta (RORb), RORB (gene 6096) (Q92753 whole entry, looked up, the tested form may be a part): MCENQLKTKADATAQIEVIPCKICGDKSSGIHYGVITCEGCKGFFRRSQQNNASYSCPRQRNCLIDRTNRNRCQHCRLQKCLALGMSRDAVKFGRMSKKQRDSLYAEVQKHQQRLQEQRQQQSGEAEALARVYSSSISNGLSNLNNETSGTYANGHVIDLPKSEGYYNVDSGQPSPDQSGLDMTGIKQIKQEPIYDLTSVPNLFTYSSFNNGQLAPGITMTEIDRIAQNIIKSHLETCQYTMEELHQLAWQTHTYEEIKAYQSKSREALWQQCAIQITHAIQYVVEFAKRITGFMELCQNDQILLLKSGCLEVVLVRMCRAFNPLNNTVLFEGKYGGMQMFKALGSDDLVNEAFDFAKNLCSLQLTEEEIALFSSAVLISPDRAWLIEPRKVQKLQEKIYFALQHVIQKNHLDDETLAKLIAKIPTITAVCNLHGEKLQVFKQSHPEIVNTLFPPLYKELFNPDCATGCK
In short: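 Readout is reporter-gene mRNA induction, detected as fluorescence after RT-PCR and capillary electrophoresis, fitted for gain of signal against DMSO controls. Transiently transfected HepG2 liver cells carrying GAL4-UAS reporter constructs were treated for 24 hours.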

[7] = target: human RAR-related Orphan Receptor gamma (RORg), RORC (gene 6097) (UniProt P51449); assay: ATG_RORg_TRANS: Attagene TRANS-FACTORIAL HepG2 Assay for human RAR-related Orphan Receptor gamma (RORg) (AID 2283011)
Chain of human RAR-related Orphan Receptor gamma (RORg), RORC (gene 6097) (P51449 whole entry, looked up, the tested form may be a part): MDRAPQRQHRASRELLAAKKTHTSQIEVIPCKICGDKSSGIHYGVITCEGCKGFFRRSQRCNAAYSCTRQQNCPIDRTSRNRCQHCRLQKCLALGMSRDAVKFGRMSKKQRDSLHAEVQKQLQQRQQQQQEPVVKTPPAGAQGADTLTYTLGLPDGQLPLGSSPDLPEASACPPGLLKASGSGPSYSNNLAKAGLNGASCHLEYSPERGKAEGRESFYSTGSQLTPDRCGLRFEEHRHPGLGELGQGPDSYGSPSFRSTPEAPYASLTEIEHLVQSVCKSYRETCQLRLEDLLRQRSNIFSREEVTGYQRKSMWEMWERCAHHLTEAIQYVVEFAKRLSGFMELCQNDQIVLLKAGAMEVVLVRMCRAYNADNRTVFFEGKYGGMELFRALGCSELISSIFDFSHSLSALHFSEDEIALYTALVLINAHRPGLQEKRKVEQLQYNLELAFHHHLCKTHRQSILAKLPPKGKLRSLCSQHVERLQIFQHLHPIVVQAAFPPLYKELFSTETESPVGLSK
In short: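 First, HepG2 liver cells were transfected with GAL4-UAS-driven reporter constructs and the RORg-Gal4 fusion. Next, they were treated with chemical for 24 h. Finally, reporter mRNA was quantified by RT-PCR and capillary electrophoresis, with upward activity fitted against DMSO.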

[8] = target: Retinoic acid receptor RXR-alpha (Homo sapiens) (UniProt P19793); assay: ATG_RXRa_TRANS: Attagene TRANS-FACTORIAL HepG2 Assay for human Retinoid X Receptor alpha (RXRa) (AID 2283012)
Chain of Retinoic acid receptor RXR-alpha (Homo sapiens) (P19793 whole entry, looked up, the tested form may be a part): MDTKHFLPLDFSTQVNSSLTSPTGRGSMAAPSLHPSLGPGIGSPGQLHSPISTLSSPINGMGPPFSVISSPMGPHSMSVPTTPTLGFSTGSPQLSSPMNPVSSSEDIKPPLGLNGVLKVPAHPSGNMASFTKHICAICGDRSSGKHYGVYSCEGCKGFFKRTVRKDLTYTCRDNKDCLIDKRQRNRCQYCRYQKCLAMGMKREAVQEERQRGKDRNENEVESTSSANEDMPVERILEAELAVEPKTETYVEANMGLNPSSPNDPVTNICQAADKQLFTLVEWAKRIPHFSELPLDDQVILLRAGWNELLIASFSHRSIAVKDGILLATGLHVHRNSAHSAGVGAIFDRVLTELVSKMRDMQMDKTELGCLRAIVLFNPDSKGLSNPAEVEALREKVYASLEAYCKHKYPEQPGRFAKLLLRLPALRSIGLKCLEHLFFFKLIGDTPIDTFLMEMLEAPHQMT
In short: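 Transient transfection of human HepG2 with multiple GAL4-UAS reporter constructs; 24 h compound exposure; total RNA isolated, reverse-transcribed, PCR-amplified, 6-FAM labelled, HpaI-cut, resolved by capillary electrophoresis. Positive-direction fit versus DMSO.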

[9] = read-out: Interleukin-1 alpha (IL1a), IL1A (gene 3552); assay: BSK_BE3C_IL1a: BioMAP Diversity Plus: BE3C Assay for Interleukin-1 alpha (IL1a) Biomarker Activity (AID 2283016; active means hit-call score of the fitted dose curve at least 0.9, where 1 is the maximum; inactive means score below 0.9); conditions: primary human bronchial epithelial cells; actives raise or lower the signal
In short: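 BE3C primary human bronchial epithelium; cpd 24 h; IL-1a by ELISA; bidirectional fit vs DMSO; parallel SRB (0.1% SRB, 10% TCA fix, 560 nm) for cytotoxicity.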

[10] = read-out: Monocyte Chemoattractant Protein-1 (MCP1), CCL2 (gene 6347); assay: BSK_3C_MCP1: BioMAP Diversity Plus: 3C Assay for Monocyte Chemoattractant Protein-1 (MCP1) Biomarker Activity (AID 2283017; active means hit-call score of the fitted dose curve at least 0.9, where 1 is the maximum; inactive means score below 0.9); conditions: primary human endothelial cells (HUVEC); actives raise or lower the signal
In short: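 ELISA read-out of MCP-1 from human umbilical vein endothelial cell cultures harvested 24 h post-dosing. Gain or loss of signal was fitted relative to DMSO.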

[11] = target: human Peroxisome Proliferator-activated Receptor delta (PPARd), PPARD (gene 5467) (UniProt Q03181); assay: ATG_PPARd_TRANS: Attagene TRANS-FACTORIAL HepG2 Assay for human Peroxisome Proliferator-activated Receptor delta (PPARd) (AID 2283002)
Chain of human Peroxisome Proliferator-activated Receptor delta (PPARd), PPARD (gene 5467) (Q03181 whole entry, looked up, the tested form may be a part): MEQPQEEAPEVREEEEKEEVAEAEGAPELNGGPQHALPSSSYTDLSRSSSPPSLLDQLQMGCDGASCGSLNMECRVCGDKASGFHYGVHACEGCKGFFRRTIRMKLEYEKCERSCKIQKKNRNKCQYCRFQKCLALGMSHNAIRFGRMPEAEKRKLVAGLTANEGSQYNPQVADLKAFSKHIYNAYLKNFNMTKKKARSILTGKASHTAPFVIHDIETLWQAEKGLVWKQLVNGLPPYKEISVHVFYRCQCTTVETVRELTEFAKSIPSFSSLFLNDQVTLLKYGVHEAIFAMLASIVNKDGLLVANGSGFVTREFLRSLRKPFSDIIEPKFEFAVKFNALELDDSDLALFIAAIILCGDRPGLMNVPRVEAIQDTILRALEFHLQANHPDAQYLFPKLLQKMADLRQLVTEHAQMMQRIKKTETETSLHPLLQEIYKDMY
In short: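 Read-out is induced reporter mRNA, quantified by RT-PCR with fluorescent labelling and capillary electrophoresis after 24 h dosing. Cells are HepG2 transiently carrying multiple GAL4-UAS reporter units driven by exogenous NR-GAL4 chimeras; DMSO serves as baseline.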

[12] = target: Peroxisome proliferator-activated receptor gamma (Homo sapiens) (UniProt P37231); assay: ATG_PPARg_TRANS: Attagene TRANS-FACTORIAL HepG2 Assay for human Peroxisome Proliferator-activated Receptor-gamma (PPARg) (AID 2283007)
Chain of Peroxisome proliferator-activated receptor gamma (Homo sapiens) (P37231 whole entry, looked up): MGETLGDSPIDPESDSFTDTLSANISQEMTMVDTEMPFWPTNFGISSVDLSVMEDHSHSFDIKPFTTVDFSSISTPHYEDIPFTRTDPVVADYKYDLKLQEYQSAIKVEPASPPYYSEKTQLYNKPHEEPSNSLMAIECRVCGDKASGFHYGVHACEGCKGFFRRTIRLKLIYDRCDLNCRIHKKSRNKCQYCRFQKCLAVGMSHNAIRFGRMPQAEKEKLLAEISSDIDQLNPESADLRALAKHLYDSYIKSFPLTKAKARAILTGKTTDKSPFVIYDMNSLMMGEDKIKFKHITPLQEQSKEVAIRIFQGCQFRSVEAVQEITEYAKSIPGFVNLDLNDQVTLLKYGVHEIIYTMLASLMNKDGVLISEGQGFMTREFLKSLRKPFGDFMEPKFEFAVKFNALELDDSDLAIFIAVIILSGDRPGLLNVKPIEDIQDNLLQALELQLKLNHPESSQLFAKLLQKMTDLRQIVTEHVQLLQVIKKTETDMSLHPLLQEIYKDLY
In short: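 Twenty-four hours after chemical dosing of transiently transfected HepG2 cells, isolated RNA was converted to cDNA, reporter sequences amplified and 6-FAM-labelled, then HpaI-digested and analysed by capillary electrophoresis. Signal increase against DMSO was fitted.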

[13] = target: Nuclear receptor subfamily 1 group I member 2 (Homo sapiens) (UniProt O75469); assay: ATG_PXR_TRANS: Attagene TRANS-FACTORIAL HepG2 Assay for human Pregnane X Receptor (PXR) (AID 2283008)
Chain of Nuclear receptor subfamily 1 group I member 2 (Homo sapiens) (O75469 whole entry, looked up, the tested form may be a part): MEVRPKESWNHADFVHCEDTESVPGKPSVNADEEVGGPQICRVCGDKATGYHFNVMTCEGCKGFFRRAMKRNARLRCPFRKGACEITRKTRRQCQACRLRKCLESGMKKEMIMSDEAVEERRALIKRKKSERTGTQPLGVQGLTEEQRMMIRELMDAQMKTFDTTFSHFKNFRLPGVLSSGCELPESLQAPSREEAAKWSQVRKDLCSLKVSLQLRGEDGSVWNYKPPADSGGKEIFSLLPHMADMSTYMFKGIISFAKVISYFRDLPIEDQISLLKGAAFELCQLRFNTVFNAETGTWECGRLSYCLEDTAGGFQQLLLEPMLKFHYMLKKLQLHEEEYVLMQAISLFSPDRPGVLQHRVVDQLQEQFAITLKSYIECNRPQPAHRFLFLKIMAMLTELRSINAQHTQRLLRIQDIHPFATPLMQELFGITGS
In short: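 HepG2 cells transiently transfected with GAL4-UAS reporter units and PXR-Gal4 chimera, exposed 24 h. Reporter mRNA quantified by RT-PCR, fluorescent labelling, HpaI digestion and capillary electrophoresis; gain of signal vs DMSO.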

[14] = target: Retinoic acid receptor alpha (Homo sapiens) (UniProt P10276); assay: ATG_RARa_TRANS: Attagene TRANS-FACTORIAL HepG2 Assay for human Retinoic Acid Receptor alpha (RARa) (AID 2283005)
Chain of Retinoic acid receptor alpha (Homo sapiens) (P10276 whole entry, looked up, the tested form may be a part): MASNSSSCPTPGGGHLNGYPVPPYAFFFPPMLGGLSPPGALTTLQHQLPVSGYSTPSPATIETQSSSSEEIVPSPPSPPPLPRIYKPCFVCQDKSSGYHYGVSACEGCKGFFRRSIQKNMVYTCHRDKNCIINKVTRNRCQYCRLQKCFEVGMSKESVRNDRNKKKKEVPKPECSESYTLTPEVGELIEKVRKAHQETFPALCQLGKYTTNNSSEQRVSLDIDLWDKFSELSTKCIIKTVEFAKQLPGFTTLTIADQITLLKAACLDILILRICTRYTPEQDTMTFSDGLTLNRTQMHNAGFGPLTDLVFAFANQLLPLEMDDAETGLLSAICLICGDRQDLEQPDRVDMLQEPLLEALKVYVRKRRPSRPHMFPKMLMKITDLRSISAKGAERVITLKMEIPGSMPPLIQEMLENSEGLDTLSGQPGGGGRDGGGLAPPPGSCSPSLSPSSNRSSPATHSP
In short: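 Reporter transcripts, measured by RT-PCR with fluorescent labeling and capillary electrophoresis after 24 h dosing, reflect activity of an exogenous human RARa–GAL4 fusion in transiently transfected HepG2. Fitted for increase relative to DMSO.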

[15] = target: human Retinoic Acid Receptor gamma (RARg), RARG (gene 5916) (UniProt P13631); assay: ATG_RARg_TRANS: Attagene TRANS-FACTORIAL HepG2 Assay for human Retinoic Acid Receptor gamma (RARg) (AID 2283009)
In short: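 Transient transfection of HepG2 with multi-reporter constructs, then 24 h chemical treatment. Total RNA isolated, reverse-transcribed, PCR-amplified, fluorescently labelled and resolved by capillary electrophoresis; activity scored as mRNA induction versus DMSO.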

[16] = target: human Retinoid X Receptor beta (RXRb), RXRB (gene 6257) (UniProt P28702); assay: ATG_RXRb_TRANS: Attagene TRANS-FACTORIAL HepG2 Assay for human Retinoid X Receptor beta (RXRb) (AID 2283013)
Chain of human Retinoid X Receptor beta (RXRb), RXRB (gene 6257) (P28702 whole entry, looked up, the tested form may be a part): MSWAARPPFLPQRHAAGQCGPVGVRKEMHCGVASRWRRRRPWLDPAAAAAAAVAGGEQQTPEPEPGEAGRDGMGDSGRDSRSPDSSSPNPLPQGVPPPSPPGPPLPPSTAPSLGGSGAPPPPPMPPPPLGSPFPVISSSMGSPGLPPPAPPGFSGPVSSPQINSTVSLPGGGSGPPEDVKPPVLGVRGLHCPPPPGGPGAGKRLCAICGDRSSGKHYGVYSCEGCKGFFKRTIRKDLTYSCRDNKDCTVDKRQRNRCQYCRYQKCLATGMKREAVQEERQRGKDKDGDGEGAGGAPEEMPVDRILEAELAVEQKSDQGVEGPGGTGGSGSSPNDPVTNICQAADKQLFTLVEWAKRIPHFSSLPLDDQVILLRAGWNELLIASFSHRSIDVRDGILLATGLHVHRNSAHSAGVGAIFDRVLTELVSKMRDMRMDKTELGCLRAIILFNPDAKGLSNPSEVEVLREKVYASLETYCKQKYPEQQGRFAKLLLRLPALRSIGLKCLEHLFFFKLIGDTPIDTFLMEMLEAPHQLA
In short: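 Transfect HepG2 with GAL4-UAS multi-reporter constructs (chimeric NR-Gal4, TRANS format); dose compound 24 h; isolate RNA, RT-PCR, FAM primer extension, HpaI digest; quantify by capillary electrophoresis; positive direction vs DMSO.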

[17] = target: human Thyroid Receptor alpha (THRa1), THRA (gene 7067) (UniProt P10827); assay: ATG_THRa1_TRANS: Attagene TRANS-FACTORIAL HepG2 Assay for human Thyroid Receptor alpha (THRa1) (AID 2283014)
In short: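 Reporter transcript induction, read by capillary electrophoresis of 6-FAM-labelled RT-PCR products, reflects activity of a transfected THRa1-Gal4 fusion in HepG2 liver cells. Cells were dosed for 24 h; activity was fitted in the positive direction against DMSO.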

[18] = read-out: E-selectin (Homo sapiens) (UniProt P16581); assay: BSK_3C_Eselectin: BioMAP Diversity Plus: 3C Assay for Eselectin Biomarker Activity (AID 2283015; active means hit-call score of the fitted dose curve at least 0.9, where 1 is the maximum; inactive means score below 0.9;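 further: cell surface E-selectin protein quantified by ELISA 24 h after dosing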); conditions: primary human endothelial cells (HUVEC); actives raise or lower the signal
In short: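 ELISA read-out of E-selectin on endothelial monolayers after 24 h chemical treatment. Human umbilical vein primary cells served as the system, with DMSO defining baseline activity for bidirectional fitting.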

[19] = read-out: Human Leukocyte Antigen - DR isotype (HLADR), HLA-DRA (gene 3122); assay: BSK_3C_HLADR: BioMAP Diversity Plus: 3C Assay for Human Leukocyte Antigen - DR isotype (HLADR) Biomarker Activity (AID 2283019; active means hit-call score of the fitted dose curve at least 0.9, where 1 is the maximum; inactive means score below 0.9;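 further: ELISA of cell-surface HLA-DR on HUVEC 24 h after dosing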); conditions: primary human endothelial cells (HUVEC); actives raise or lower the signal
In short: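 ELISA readout of surface HLA-DR on human umbilical vein endothelium, taken 24 h after chemical treatment. Gain- and loss-of-signal were both fitted relative to DMSO.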

[20] = read-out: Monocyte Chemoattractant Protein-1 (MCP1), CCL2 (gene 6347); assay: BSK_4H_MCP1: BioMAP Diversity Plus: 4H Assay for Monocyte Chemoattractant Protein-1 (MCP1) Biomarker Activity (AID 2283018; active means hit-call score of the fitted dose curve at least 0.9, where 1 is the maximum; inactive means score below 0.9); conditions: primary human endothelial cells (HUVEC); actives raise or lower the signal
In short: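 ELISA read-out of MCP-1 from human vascular endothelial primary cells taken at 24 hours after compound exposure. Activity was fitted in both directions relative to DMSO, which served as negative control.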

Measured: AC50

Chain of E-selectin (Homo sapiens) (P16581 whole entry, looked up): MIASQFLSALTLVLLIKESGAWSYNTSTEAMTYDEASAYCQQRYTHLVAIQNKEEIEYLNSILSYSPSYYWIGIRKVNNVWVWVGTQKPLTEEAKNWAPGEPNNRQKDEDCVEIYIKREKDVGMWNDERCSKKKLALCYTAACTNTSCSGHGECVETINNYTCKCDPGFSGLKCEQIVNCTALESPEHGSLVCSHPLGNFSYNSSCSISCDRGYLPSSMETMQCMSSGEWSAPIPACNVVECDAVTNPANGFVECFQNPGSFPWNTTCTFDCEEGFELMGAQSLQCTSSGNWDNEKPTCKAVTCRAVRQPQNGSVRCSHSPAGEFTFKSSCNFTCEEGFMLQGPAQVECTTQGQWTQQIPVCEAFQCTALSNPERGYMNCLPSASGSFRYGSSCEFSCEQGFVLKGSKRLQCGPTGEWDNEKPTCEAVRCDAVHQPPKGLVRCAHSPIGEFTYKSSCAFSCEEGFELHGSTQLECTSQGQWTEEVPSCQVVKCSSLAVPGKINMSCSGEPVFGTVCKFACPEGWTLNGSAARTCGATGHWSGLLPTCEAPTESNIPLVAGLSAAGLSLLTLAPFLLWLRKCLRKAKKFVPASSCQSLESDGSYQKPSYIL

CCCC(C)C(=O)OCC (centres undefined)
inactive: [1] | [2] | [3] | [4] | [5] | [6] | [7] | [8] | [9] | [10]

O=C(Oc1ccccc1)c1ccccc1C(=O)Oc1ccccc1
active: [12] 47.6 µM
inactive: [1] | [2] | [11] | [3] | [5] | [13] | [9] | [10]

Clc1cc(Cl)c(Cl)c(Cl)c1Cl
inactive: [3] | [4] | [14] | [5] | [15] | [8] | [17] | [10]
active: [1] 31.4 µM | [13] 27.6 µM | [16] 21.2 µM | [9] 20 µM

CC1=CC=C(C(C)C)CC1
inactive: [1] | [3] | [5] | [12] | [13] | [6] | [8] | [16] | [9] | [10]

C=CC(=O)NC(C)(C)C
inactive: [1] | [3] | [5] | [13] | [16] | [18] | [9] | [10] | [19]

CCOC(=O)[C@H](O)[C@@H](O)C(=O)OCC
active: [13] 68.2 µM
inactive: [2] | [11] | [4] | [14] | [12] | [8] | [16] | [17]

CC1(C)C(=O)N(CO)C(=O)N1CO
inactive: [2] | [11] | [4] | [14] | [13] | [6] | [7] | [17]

CC(CCC(=O)O)(c1ccc(O)cc1)c1ccc(O)cc1
inactive: [1] | [11] | [3] | [5] | [8] | [17] | [18] | [9] | [10] | [20]

CCOC(=O)C1=NOC(c2ccccc2)(c2ccccc2)C1
active: [5] 28.4 µM | [12] 100 µM | [9] 0.129 µM
inactive: [1] | [3] | [13] | [6] | [7] | [18] | [10]

CCCCCC[C@@H](O)C/C=C\CCCCCCCC(=O)OCC(O)CO (some centres undefined)
inactive: [4] | [14] | [13] | [15] | [6] | [8] | [17]
active: [2] 15.3 µM | [11] 27.7 µM | [12] 57.8 µM | [16] 85 µM

CCCCC1C(=O)N(c2ccccc2)N(c2ccccc2)C1=O
inactive: [1] | [3] | [4] | [5] | [8] | [18] | [9] | [10] | [20]
active: [12] 22.6 µM | [13] 1.01 µM
